S-ASM inh: Inhibitors of Secretory Acid Sphingomyelinase (S-ASM): qHTS | Potency, µM (highest dose often 57.5 µM), for inactives: at the top dose activity change, negative = inhibition, most hits filed as inhibitors | placental ASM, HMU-PC fluorogenic substrate, 60 min | 340,000 compounds, 0.006% hits | Sphingomyelin phosphodiesterase (Homo sapiens), P17405; also: potency is read from the fitted curve at half-maximal effect
Target sequence (P17405 47-631 limits assumed): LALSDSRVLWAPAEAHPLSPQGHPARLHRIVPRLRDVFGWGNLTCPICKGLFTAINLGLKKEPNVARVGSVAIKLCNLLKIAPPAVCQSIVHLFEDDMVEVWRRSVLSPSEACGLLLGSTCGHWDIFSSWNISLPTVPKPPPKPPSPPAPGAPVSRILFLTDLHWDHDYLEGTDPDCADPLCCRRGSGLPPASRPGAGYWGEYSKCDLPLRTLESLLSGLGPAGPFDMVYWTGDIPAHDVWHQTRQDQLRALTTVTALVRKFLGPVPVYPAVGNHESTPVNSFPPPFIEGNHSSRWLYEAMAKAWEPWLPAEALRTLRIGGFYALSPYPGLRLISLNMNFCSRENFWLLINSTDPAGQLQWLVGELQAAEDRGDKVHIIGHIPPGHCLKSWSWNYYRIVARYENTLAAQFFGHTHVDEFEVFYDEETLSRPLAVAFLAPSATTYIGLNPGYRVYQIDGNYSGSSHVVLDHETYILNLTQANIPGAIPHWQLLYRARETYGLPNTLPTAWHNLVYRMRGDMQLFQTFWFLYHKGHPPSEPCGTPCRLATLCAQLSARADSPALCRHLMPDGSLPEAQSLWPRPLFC
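Human placenta-derived ASM enzyme was preincubated with compound for 10 minutes at room temperature, then given fluorogenic substrate HMU-PC0 (9 uM final) for 60 minutes at 37 °C; a pH 10 stop preceded fluorescence reading at Ex 386/Em 447 nm.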
DT40 TDP1 no CPT: qHTS for Inhibitors of human tyrosyl-DNA phosphodiesterase 1 (TDP1): qHTS in cells in absence of CPT. AID 686978, 2013. DT40 Tdp1-/- hTDP1 cells, no CPT, ATP luminescence, 48 h. Potency, µM (highest dose often 46.2 µM), for inactives: at the highest dose activity change, negative = growth inhibition, most hits filed as inhibitors. 420,000 compounds, 15% hits; also: potency is read from the fitted curve at half-maximal effect; % is scaled to controls: 0 for no effect and ±100 for the full control effect; nearly all actives have a fitted effect of over 55% in size
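No-CPT arm: Tdp1-/-;hTDP1 DT40 cells (400/well) plus compounds, incubated ≥48 hr at 37 °C. Readout CellTiter-Glo luminescence.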
TGFb SMAD3 inh: qHTS for Inhibitors of TGF-b; HepG2 CAGA-GFP TGF-b/SMAD3 reporter, GFP fluorescence, 18 h; TGF-beta stimulated, 500 pg/mL final; Potency, µM (doses to about 46.1 µM), for inactives: at the top dose activity, negative = inhibition, usual class: inhibitors; 410,000 compounds, 1.2% hits; also: potency is read from the fitted curve at half-maximal effect; % is scaled to controls: 0 for no effect and ±100 for the full control effect; nearly all actives have a fitted effect of over 65% in size
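Inhibition of TGF-beta-driven CAGA-GFP reporter expression in HEPG2 cells is measured by cellular GFP fluorescence after 18 h stimulation with 500 pg/mL recombinant TGF-beta in 1% FBS medium at 37 degrees C.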
HepG2 viability: qHTS for Inhibitors of TGF-b: Cytotox Counterscreen. HepG2 CAGA-GFP viability, ATP luminescence, 18 h. 410,000 compounds, 0.76% hits. Potency, µM (top dose mostly 46.1 µM), for the others: at the top dose activity change, negative = cytotoxicity, most hits filed as cytotoxic; also: potency is read from the fitted curve at half-maximal effect
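HepG2 CAGA-GFP cells (1000/well, DMEM with 1% FBS) received compound, then TGF-beta at 500 pg/mL final, and were incubated 18 hours at 37 degrees C. Viability was read by CellTiter-Glo luminescence. Media-only wells were set as complete cell-killing and DMSO as no toxicity.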
DT40 TDP1 CPT: qHTS for Inhibitors of human tyrosyl-DNA phosphodiesterase 1 (TDP1): qHTS in cells in presence of CPT; 420,000 compounds, 12% hits; AID 686979, 2013; chicken DT40 Tdp1-/-;hTDP1 cells + 20 nM CPT, ATP luminescence, 48 h; Potency, µM (highest dose often 46.2 µM), for inactives: at the highest dose activity change, negative = growth inhibition, actives largely listed as inhibitors; also: potency is read from the fitted curve at half-maximal effect; % is scaled to controls: 0 for no effect and ±100 for the full control effect; nearly all actives have a fitted effect of over 55% in size
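Chicken DT40 Tdp1-/- cells complemented with human TDP1, 400 cells/well, exposed to compounds plus 20 nM camptothecin for at least 48 h at 37 C; viability read as ATP content by CellTiter-Glo luminescence.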
IL-1B inflam inh: qHTS for Inhibitors of Inflammasome Signaling: IL-1-beta AlphaLISA Primary Screen; THP-1 LPS/ATP IL-1B secretion, AlphaLISA, 16 h; stronger effect = lower value; activity change, % at 57.5 µM; 360,000 compounds, 4.7% hits; AID 743279, 2014; in the data active = activity change below about -50%; inconclusive = mostly about -30% to -49%; also: % is scaled to controls: 0 for no effect and ±100 for the full control effect
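Secreted IL-1B measured by AlphaLISA bead assay after 16 h compound exposure of THP-1 cells; compounds (final up to 57.5 uM) added 1 h before LPS (250 ng/mL) and ATP (1.25 mM) stimulation; lower signal means less secretion.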
An asterisk follows results filed as active; i = inactive; ? = inconclusive; / = no result given; [ ] = remark or other dose. In the library only some 19% were active in any assay of this set; here they are far more common. Unless noted, calls follow the shape of the dose curve; as a rule, active = well fitted curve in the direction sought with a large enough effect; inconclusive = small, poorly fitted or top-dose-only effect, or another doubt; inactive = no such curve, though single readings can be large; an effect the other way counts as inactive or inconclusive.

SMILES	S-ASM inh	DT40 TDP1 no CPT	TGFb SMAD3 inh	HepG2 viability	DT40 TDP1 CPT	IL-1B inflam inh
O=C1c2cccc3cccc(c23)N1Cc1cccc(F)c1	48%	-30%	6%	-2%	4%	-15
COc1ccc(Cl)c(-c2cc(C(=O)Nc3ccc(F)cc3)[nH]n2)c1	/	23µM*	-9%	-44%	15µM*	?
CC(C)C[C@H](NC(=O)c1nc[nH]c1C(=O)NCc1ccccc1)C(=O)OCc1ccccc1	-6%	?	-27%	-12%	?	60
O=C(NN(c1ccccc1)c1ccccc1)c1ccc([N+](=O)[O-])o1	0%	?	?	-97%	?	-93*
COc1cc(-c2cnc3c(NC=O)cc(-c4ccsc4)cn23)cc(OC)c1OC	/	0.16µM*	-17%	-26%	0.18µM*	135
Cc1cc(C)c2nc(NC(=O)C3CC(=O)N(Cc4ccco4)C3)sc2c1 (stereo not drawn)	-3%	?	-3%	14%	?	-71*
COC(=O)c1cn(C(=O)OC)c2ccccc12	0%	-4%	-3%	2%	-12%	15
CN(C)S(=O)(=O)c1cccc(NC(=O)c2cc(-c3cccs3)nn2-c2ccccc2)c1	-5%	15µM*	0%	-7%	?	0
O=C(COC(=O)CCS(=O)(=O)c1ccccc1)NNC(=O)c1ccc([N+](=O)[O-])cc1	/	2%	-2%	-20%	-18%	-5
CC(C)(C)C1(O)CCN2CC3c4ccccc4CCc4cccc(c43)C2C1 (stereo not drawn)	/	24µM*	/	/	17µM*	/
Cc1cccc(C(=O)OCC(=O)N(C)CC(=O)Nc2ccc(Cl)c(C(F)(F)F)c2)c1	-24%	?	2%	4%	15µM*	0
COc1cc(OC)c(/C=N/NC(N)=S)cc1Br	6%	?	5%	2%	?	i
CC12CCC(=O)N1C(C(=O)Nc1ccccc1F)CS2 (stereo not drawn)	4%	-11%	11%	6%	-10%	-2
CC1=C(C(=O)OC(C)C)[C@@H](c2cccc3nonc23)C([N+](=O)[O-])=C(C)N1	/	15µM*	/	/	?	/
COc1cc(-c2cc(C)c3cccc(OC)c3n2)cc2c1OCCN(C(=O)CCn1nc(C)cc1C)C2	/	18µM*	/	/	-15%[9.04 µM]	/
CC(=O)Nc1ccc(S(=O)(=O)N2CCC(Oc3ccc(-n4cnnn4)cc3)CC2)cc1	-5%	?	?	-5%	?	15
COc1cccc(C(C(=O)NC2CCCC2)N2CCN(c3cc(C)ccc3C)CC2)c1OC (stereo not drawn)	/	21µM*	/	/	21µM*	-59*
CCOc1ccc(CCN2CN(C3CCCCC3)CNC2=S)cc1OCC	1%	18µM*	2%	10%	?	22
Cc1cccc(C)c1Nc1c(-c2ccsc2)nc2ccc(Cl)cn12	/	7.3µM*	7%	-2%	?	/
Cc1c(C)c(C)c(S(=O)(=O)NCCC(=O)N2CCN(Cc3ccc(C#N)cc3)CC2)c(C)c1C	-1%	8.2µM*	?	-26%	16µM*	8
CN(C)CCNc1nc2sc3c(c2c(=O)n1CCc1ccccc1)CCCCC3	-13%	10µM*	?	-130%	21µM*	-75*
COC(=O)c1ccccc1NC(=O)c1cc(CN2CCOCC2)on1	/	-11%	-3%	-7%	5%	/
CC1CC(NC(=O)Cc2ccc(Br)cc2)CC(C)(C)C1 (stereo not drawn)	-1%	?	?	-15%	16µM*	-11
Cc1ccc(F)cc1C(=O)N1CCCCC1c1cc(C(=O)NCc2ccccc2)no1 (stereo not drawn)	/	?	-1%	-18%	13µM*	2
CC12CCC(=O)N1C(C(=O)Nc1cccc(S(=O)(=O)N3CCCCC3)c1)CS2 (stereo not drawn)	0%	?	-4%	0%	-19%	10
SMILES	S-ASM inh	DT40 TDP1 no CPT	TGFb SMAD3 inh	HepG2 viability	DT40 TDP1 CPT	IL-1B inflam inh
O=C(Nc1ccccc1Cl)C1(c2ccccc2)CC1(Cl)Cl (stereo not drawn)	-2%	12µM*	-22%	-14%	-18%	7
CC12CCC(=O)C=C1CCC1C2C(O)CC2(C)C(c3csc(N)n3)CCC12 (stereo not drawn)	6%	3.3µM*	-5%	2%	3.7µM*	-17
Cc1ccc(-c2cc(C(=O)NCc3ccccn3)c3ccccc3n2)cc1	-4%	16µM*	0%	-35%	?	-19
CC1CCN(S(=O)(=O)c2ccc3c(c2)N(CC(=O)NC(C)(C)C)C(=O)CS3)CC1	/	-19%	-6%	-3%	-20%	/
CCN(C(=O)CSc1nc2n[nH]c(C)c2c(=N)n1-c1cccc(OC)c1)c1cccc(C)c1	/	?	?	-67%	23µM*	/
CC(O)(c1ccc(F)c(F)c1)c1nc(-c2cc(F)cc(F)c2)cs1 (stereo not drawn)	/	16µM*	?	-53%	?	19
Cc1cc2cc(CN(Cc3ccco3)C(=S)NCC3CCCO3)c(=O)[nH]c2cc1C (stereo not drawn)	-4%	21µM*	-25%	-8%	?	-63*
CCCCc1nc2ccccc2c(=O)n1NC(=O)c1c(O)c2c(n(CC(C)C)c1=O)CCCC2	0%	9.2µM*	14%	9%	15µM*	39
Cc1ccc(C(C)(O)CS(=O)(=O)Cc2ccccc2Cl)cc1 (stereo not drawn)	2%	1%	-4%	1%	-12%	12
CCOC(=O)c1cnc(SC2CCc3ccccc3C2=O)nc1N (stereo not drawn)	2%	-20%	-6%	-28%	?	21
CN(CC(=O)Nc1ccc(Cl)c(C(F)(F)F)c1)C(=O)CC1Sc2ccccc2NC1=O (stereo not drawn)	-20%	13µM*	?	12%	13µM*	?
Cc1ccc(-c2n[nH]c3c2C(c2cccs2)N(c2ccc(Cl)cc2)C3=O)cc1 (stereo not drawn)	/	?	11µM*	13µM*	16µM*	/
Cc1ccccc1Cn1ccc(NC(=O)c2cc3ncc(Br)cn3n2)n1	3%	3%	-8%	14%	7%	3
Cc1ccsc1CNc1ncnc2ccc(-c3c(C)noc3C)cc12	3%	/	-29%	-31%	/	/
